Source: PubChem BioAssay (NCATS)
Records with an inconclusive call do not appear. The source made the active and inactive calls. The call rests on the fitted dose curve; in most records, active means well fitted inhibition curve with a large enough effect; inconclusive means small, poorly fitted or top-dose-only effect; inactive means flat fitted curve, though single readings scatter.

How the values were obtained:
[1] = tested on: P94_40; assay: qHTS profiling for inhibitors of Plasmodium falciparum proliferation (AID 504749); details: P. falciparum in erythrocytes, SYBR Green DNA, 72 h; series mostly up to 28.7 µM
Method in brief: (§1)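 Each compound contacts P. falciparum-infected red blood cells for 72 h at 37 C; lysis buffer (Tris, EDTA, saponin, Triton X, SYBR Green I) is added and fluorescence measured next morning; values normalized to controls.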

[2] = tested on: PAD; assay: as above; details: P. falciparum in erythrocytes, SYBR Green DNA, 72 h; series mostly up to 28.7 µM
Method in brief: as §1

[3] = tested on: PC15; assay: as above; details: P. falciparum in erythrocytes, SYBR Green DNA, 72 h; series mostly up to 28.7 µM
Method in brief: as §1

[4] = tested on: PC26; assay: as above; details: P. falciparum in erythrocytes, SYBR Green DNA, 72 h; series mostly up to 28.7 µM
Method in brief: as §1

[5] = tested on: PC49; assay: as above; details: P. falciparum in erythrocytes, SYBR Green DNA, 72 h; series mostly up to 28.7 µM
Method in brief: as §1

[6] = tested on: SC27B; assay: as above; details: P. falciparum in erythrocytes, SYBR Green DNA, 72 h; series mostly up to 28.7 µM
Method in brief: as §1

[7] = tested on: TAB109; assay: as above; details: P. falciparum in erythrocytes, SYBR Green DNA, 72 h; series mostly up to 28.7 µM
Method in brief: as §1

[8] = tested on: TAB113; assay: as above; details: P. falciparum in erythrocytes, SYBR Green DNA, 72 h; series mostly up to 28.7 µM
Method in brief: as §1

[9] = tested on: TAB165; assay: as above; details: P. falciparum in erythrocytes, SYBR Green DNA, 72 h; series mostly up to 28.7 µM
Method in brief: as §1

[10] = tested on: W2; assay: as above; details: P. falciparum in erythrocytes, SYBR Green DNA, 72 h; series mostly up to 28.7 µM
Method in brief: as §1

[11] = tested on: CRL-7250; assay: Cytotoxic Profiling of Annotated Libraries Using Quantitative High-Throughput Screening (AID 1296008); details: Five cell lines viability, CellTiter-Glo ATP luminescence, 48-72 h; max response: hits give low values; on max response: on the % scale 0 is the no-effect control and ±100 the full control effect
Method in brief: (§2)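 Cells exposed to compounds for 48 or 72 hr at 37 degrees Celsius. Viability read as ATP-coupled luminescence with CellTiter-Glo after 10 min at room temperature.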

[12] = tested on: HEK293; assay: as above; details: Five cell lines viability, CellTiter-Glo ATP luminescence, 48-72 h; max response: hits give low values
Method in brief: as §2

[13] = tested on: HaCat; assay: as above; details: Five cell lines viability, CellTiter-Glo ATP luminescence, 48-72 h; max response: hits give low values
Method in brief: as §2

[14] = tested on: NIH3T3; assay: as above; details: Five cell lines viability, CellTiter-Glo ATP luminescence, 48-72 h; max response: hits give low values
Method in brief: as §2

[15] = tested on: HEK293T; assay: qHTS assay to identify novel small-molecules to repurpose for Merkel cell carcinoma treatment (AID 1296009); details: MCC and control cell lines, CellTiter-Glo viability, 72 h; at 44.8 µM (top of the series) unless noted; on activity change, negative = cytotoxicity: on the % scale 0 is the no-effect control and ±100 the full control effect
Method in brief: (§3)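 Dose-response viability screen; 72 hr exposure at 37 degree celsius; CellTiter-Glo added, 10 min room temperature, luminescence read; RLUs scaled between no-cell and DMSO wells.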

[16] = tested on: MCC-13; assay: as above; details: MCC and control cell lines, CellTiter-Glo viability, 72 h; series mostly up to 46 µM
Method in brief: as §3

[17] = tested on: MCC-26; assay: as above; details: MCC and control cell lines, CellTiter-Glo viability, 72 h; series mostly up to 46 µM
Method in brief: as §3

[18] = tested on: MKL-1; assay: as above; details: MCC and control cell lines, CellTiter-Glo viability, 72 h; series mostly up to 46 µM
Method in brief: as §3

[19] = tested on: HACAT; assay: as above; details: MCC and control cell lines, CellTiter-Glo viability, 72 h; at 44.8 µM (top of the series) unless noted
Method in brief: as §3

[20] = tested on: KB-3-1; assay: Cytotoxic Profiling of Annotated Libraries Using Quantitative High-Throughput Screening (AID 1296008); details: Five cell lines viability, CellTiter-Glo ATP luminescence, 48-72 h; max response: hits give low values; on max response: on the % scale 0 is the no-effect control and ±100 the full control effect
Method in brief: as §2
Further: nearly all actives have a fitted effect of over 60% in size.
Potency means the concentration at half of the fitted maximal effect.

CC(C(=O)O)c1ccc(CC2CCCC2=O)cc1 (stereo not given)
inactive: Potency [1] | Potency [2] | Potency [3] | Potency [4] | Potency [5] | Potency [6] | Potency [7] | Potency [8] | Potency [9] | Potency [10] | max response [11] 2.29% | outcome [12] | max response [13] -3.69% | max response [14] -16.1% | outcome [15] | Potency [16] | Potency [17] | Potency [18]

CC(C)(Oc1ccc(CCNC(=O)c2ccc(Cl)cc2)cc1)C(=O)O
inactive: Potency [1] | Potency [2] | Potency [3] | Potency [5] | Potency [6] | Potency [7] | Potency [8] | Potency [9] | Potency [10] | max response [11] -10.1% | max response [12] -102% | outcome [13] | outcome [14] | outcome [19] | Potency [16] | Potency [17] | Potency [18]

NC(N)=N/N=C/c1c(Cl)cccc1Cl
active: Potency [10] 12 µM | Potency [12] 18.8 µM
inactive: Potency [5] | Potency [6] | max response [11] 3.75% | max response [13] -6.3% | max response [14] 3.93% | Potency [16] | Potency [17] | Potency [18]

Cc1ccc(S(=O)(=O)NC(=O)NN2CCCCCC2)cc1
inactive: Potency [2] | Potency [3] | Potency [4] | Potency [5] | Potency [6] | Potency [7] | Potency [8] | Potency [9] | Potency [10] | outcome [11] | max response [12] -0.0062% | max response [13] 3.13% | max response [20] 3.88% | max response [14] 0.771% | Potency [16] | Potency [17] | Potency [18]

N[C@@H](COP(=O)(O)O)C(=O)O
inactive: outcome [11] | max response [12] -2.26% | max response [20] -0.563% | max response [14] -2.11% | Potency [16] | Potency [17] | Potency [18]

COC(=O)[C@@H](N)Cc1ccc(O)c(O)c1
inactive: Potency [1] | Potency [2] | Potency [3] | Potency [4] | Potency [5] | Potency [6] | Potency [7] | Potency [9] | max response [11] 0.35% | max response [12] -4.7% | max response [13] 3.62% | max response [20] -3.59% | max response [14] -6.82% | Potency [16] | Potency [17]

CC(=O)[C@]1(O)Cc2c(O)c3c(c(O)c2[C@@H](O[C@H]2C[C@H](N)[C@H](O)[C@H](C)O2)C1)C(=O)c1ccccc1C3=O
active: Potency [1] 3.16 µM | Potency [2] 5.01 µM | Potency [3] 8.91 µM | Potency [5] 7.08 µM | Potency [6] 5.01 µM | Potency [7] 3.98 µM | Potency [8] 4.47 µM | Potency [9] 3.16 µM | Potency [10] 1.69 µM | Potency [11] 0.237 µM | Potency [12] 0.0335 µM | Potency [13] 0.0596 µM | Potency [14] 0.0841 µM | Potency [16] 3.76 µM | Potency [17] 1.33 µM | Potency [18] 0.119 µM

CCCCNc1ccc(C(=O)OCCN(C)C)cc1
inactive: Potency [1] | Potency [2] | Potency [6] | Potency [7] | Potency [8] | Potency [9] | Potency [10] | max response [11] 3.25% | max response [12] -4% | max response [13] -3.56% | max response [20] 0.24% | outcome [14] | Potency [16] | Potency [17] | Potency [18]

Cc1ccc(Cl)c(Nc2ccccc2C(=O)O)c1Cl
inactive: Potency [1] | Potency [2] | Potency [3] | Potency [4] | Potency [5] | Potency [6] | Potency [7] | Potency [8] | Potency [9] | Potency [10] | max response [11] 2.33% | outcome [12] | max response [13] -3.9% | max response [14] 3.05% | outcome [15] | Potency [16] | Potency [17] | Potency [18]

CCc1c(C)[nH]c2c1C(=O)C(CN1CCOCC1)CC2 (stereo not given)
inactive: outcome [11] | max response [12] -11.2% | max response [20] -8.21% | outcome [14] | Potency [16] | Potency [17]

CC1=C(C)C(=O)C(CCCCC#CCCCC#CCO)=C(C)C1=O
inactive: Potency [5] | max response [11] -2.8% | max response [13] -15.6% | max response [20] -7.44% | max response [14] -8.8% | Potency [16] | Potency [17]
active: Potency [1] 8.91 µM | Potency [2] 4.47 µM | Potency [3] 8.91 µM | Potency [4] 7.57 µM | Potency [6] 7.08 µM | Potency [8] 7.94 µM | Potency [9] 5.01 µM | Potency [10] 6.01 µM | Potency [12] 16.8 µM

NCCCNCCSP(=O)(O)O
inactive: Potency [1] | Potency [2] | Potency [3] | Potency [4] | Potency [5] | Potency [6] | Potency [7] | Potency [8] | Potency [9] | Potency [10] | outcome [11] | max response [12] -18.5% | outcome [13] | outcome [14] | outcome [19] inactive [at 9.27 µM] | activity change, negative = cytotoxicity [16] 18.6% [at 9.22 µM] | activity change, negative = cytotoxicity [17] 11.5% [at 9.22 µM] | activity change, negative = cytotoxicity [18] 15.3% [at 9.22 µM]

O=C(O)CN(CCN(CC(=O)O)CC(=O)O)CCN(CC(=O)O)CC(=O)O
inactive: Potency [1] | Potency [2] | Potency [3] | Potency [4] | Potency [5] | Potency [6] | Potency [7] | Potency [8] | Potency [9] | Potency [10] | max response [11] -4.18% | outcome [12] | max response [13] -15.5% | outcome [15] inactive [at 17.4 µM] | Potency [16] | Potency [17] | Potency [18]
